Compounds without any hit were thinned out: in the full panel of roughly 79,000, 15% have a hit. A number with no mark means an inactive call. Active and inactive are the calls of the source. No stated cut-off is given here; in the data, active means growth inhibition above about 70%; inactive means the rest.
How the values were obtained:
[1] = NCI Yeast Anticancer Drug Screen. Data for the rad50 strain (AID 155);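 further: 0% = growth of vehicle-only cultures of the same strain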; settings: S. cerevisiae rad50 strain growth inhibition; at 50.0 µM; stronger effect = higher value
Method in brief: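 Growth of the mutant yeast was measured after compound exposure and referenced to vehicle-treated cultures.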

[2] = NCI Yeast Anticancer Drug Screen. Data for the mec2-1 strain (AID 157); settings: S. cerevisiae mec2-1 strain, at 50.0 µM, stronger effect = higher value
Method in brief: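 Each compound was tested on mec2-1 yeast, a strain altered in DNA damage repair or cell cycle control. Growth inhibition is reported relative to vehicle.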

[3] = NCI Yeast Anticancer Drug Screen. Data for the sgs1 mgt1 strain (AID 161);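 further: 0% = growth of cultures given vehicle only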; settings: S. cerevisiae sgs1 mgt1 strain, at 50.0 µM, stronger effect = higher value
Method in brief: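 Test agents were incubated with a DNA-repair-mutant yeast strain. Growth was then read and compared against vehicle-treated controls.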

[4] = NCI Yeast Anticancer Drug Screen. Data for the cln2 rad14 strain (AID 165);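 further: 0% = growth equal to vehicle treated cultures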; settings: S. cerevisiae cln2 rad14 strain, at 50.0 µM, stronger effect = higher value
Method in brief: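 Test compounds were added to cln2 rad14 yeast cultures; inhibition of growth was then determined by comparison with vehicle treatment.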

[5] = NCI Yeast Anticancer Drug Screen. Data for the bub3 strain (AID 167); settings: S. cerevisiae bub3 mutant strain, at 50.0 µM, stronger effect = higher value
Method in brief: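 Whole-cell yeast assay. The mutant strain was incubated with compounds, and growth inhibition was determined by comparison with vehicle-treated cells.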

[6] = NCI Yeast Anticancer Drug Screen. Data for the mlh1 rad18 strain (AID 175); settings: S. cerevisiae mlh1 rad18 strain growth inhibition; at 50.0 µM; stronger effect = higher value
Method in brief: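 Inhibition values reflect reduced growth of mutant yeast versus vehicle-treated controls following compound exposure; the mutations affect DNA damage repair.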

O=S1CCS(=O)CCS(=O)CC1 (configuration not stated)
growth inhibition [1]: -17.1% | growth inhibition [2]: -2.3% | growth inhibition [3]: -0.6% | growth inhibition [4]: -18.6% | growth inhibition [5]: -0.4% | growth inhibition [6]: -9.7%

CCC1(C)NC(=O)OC1=O (configuration not stated)
growth inhibition [1]: 2.25% | growth inhibition [2]: -5.7% | growth inhibition [3]: -27.6% | growth inhibition [4]: 7.75% | growth inhibition [5]: 20.5% | growth inhibition [6]: 4.65%

CC1(C)N=C(N)N=C(N)N1c1ccc(CCCCc2ccccc2)cc1
growth inhibition [1]: 99.6% (active) | growth inhibition [2]: 99.7% (active) | growth inhibition [3]: 99.8% (active) | growth inhibition [4]: 99.3% (active) | growth inhibition [5]: 50% | growth inhibition [6]: 46.1%

Cc1ccc(C2OC(=O)C(=O)C2=O)cc1 (configuration not stated)
growth inhibition [1]: -35.9% | growth inhibition [2]: -21.4% | growth inhibition [3]: -23.2% | growth inhibition [4]: -21.6% | growth inhibition [5]: -32% | growth inhibition [6]: -3.35%

CCOC(=O)C(Cl)(NC(=O)OCc1ccccc1)C(F)(F)F (configuration not stated)
growth inhibition [1]: -21.8% | growth inhibition [2]: 0% | growth inhibition [3]: 7.15% | growth inhibition [4]: 22.5% | growth inhibition [5]: 6.7% | growth inhibition [6]: -56.1%

O=C(c1ccc(Br)cc1)C(C(c1ccccc1)N1CCOCC1)N1CCOCC1 (configuration not stated)
growth inhibition [1]: 3.1% | growth inhibition [2]: -1.1% | growth inhibition [3]: -9.6% | growth inhibition [4]: -19.5% | growth inhibition [5]: -20.6% | growth inhibition [6]: 31.9%

CSC1=Nc2cc3c(cc2C(=O)N2C[C@H](O)CC12)OCO3 (some centres not stated)
growth inhibition [1]: -20.9% | growth inhibition [2]: -25.5% | growth inhibition [3]: -10.9% | growth inhibition [4]: -34.2% | growth inhibition [5]: -10.8% | growth inhibition [6]: -6.3%

c1ccc2c(c1)C(=NOc1nc3ccccc3c3ccccc13)c1ccccc1-2
growth inhibition [1]: -4.85% | growth inhibition [2]: 10.6% | growth inhibition [3]: 8.75% | growth inhibition [4]: 3.65% | growth inhibition [5]: 7.95% | growth inhibition [6]: 12%

COC(=O)c1ccccc1N=CCC(C)CCCC(C)(C)O (configuration not stated)
growth inhibition [1]: -10.4% | growth inhibition [2]: 4.4% | growth inhibition [3]: 26.4% | growth inhibition [4]: -8.4% | growth inhibition [5]: 0.1% | growth inhibition [6]: -5.05%

O=C1C2C3C=C4c5ccccc5N(c5ccccc5)C4(C2C(=O)N1c1ccc([N+](=O)[O-])cc1)[C@H]1C(=O)N(c2ccc([N+](=O)[O-])cc2)C(=O)[C@@H]31 (some centres not stated)
growth inhibition [1]: 14.7% | growth inhibition [2]: 22.1% | growth inhibition [3]: 21.9% | growth inhibition [4]: 13.2% | growth inhibition [5]: 28% | growth inhibition [6]: 19.1%

COc1cc([C@@H]2OC[C@@H]3C(c4cc(OC)c5c(c4)OCO5)OC[C@@H]32)cc(OC)c1OC (some centres not stated)
growth inhibition [1]: 23.8% | growth inhibition [2]: -4.5% | growth inhibition [3]: 26.6% | growth inhibition [4]: 31.1% | growth inhibition [5]: 4.3% | growth inhibition [6]: -40.8%

CN(C)c1ccc(/C=C/c2ccnc3c(N)cccc23)cc1
growth inhibition [1]: -3.95% | growth inhibition [2]: -8.85% | growth inhibition [3]: -14.4% | growth inhibition [4]: -12.8% | growth inhibition [5]: -10.9% | growth inhibition [6]: 3.8%

CC(C)(C)OC(=O)NC(Cc1ccccc1)C(=O)OCN1C(=O)C2C3C=CC(C2C1=O)C1C2C(=O)N(COC(=O)C(Cc4ccccc4)NC(=O)OC(C)(C)C)C(=O)C2C31 (configuration not stated)
growth inhibition [1]: 26.8% | growth inhibition [2]: -4.1% | growth inhibition [3]: -0.5% | growth inhibition [4]: -6.55% | growth inhibition [5]: 8.25% | growth inhibition [6]: 20.4%

O=C(COc1cc(Cl)c(Cl)cc1Cl)Nc1ccc(N=Nc2ccccc2)cc1
growth inhibition [1]: 2% | growth inhibition [2]: 3.55% | growth inhibition [3]: -12.6% | growth inhibition [4]: -9.55% | growth inhibition [5]: 2.75% | growth inhibition [6]: -7.95%

CCOC(=N)CC(=O)NC(C)c1ccccc1 (configuration not stated)
growth inhibition [1]: 2.25% | growth inhibition [2]: -3.6% | growth inhibition [3]: -6% | growth inhibition [4]: 14.3% | growth inhibition [5]: 0.15% | growth inhibition [6]: 1.85%

CC(C)(C)/C(=N\O)c1ccccc1
growth inhibition [1]: -8.8% | growth inhibition [2]: -13.6% | growth inhibition [3]: -23.3% | growth inhibition [4]: -8.05% | growth inhibition [5]: -17.4% | growth inhibition [6]: -23.3%

CCCCC(C)C(=O)CC(SCC)c1ccc(Cl)c(Cl)c1 (configuration not stated)
growth inhibition [1]: 19.6% | growth inhibition [2]: -26.9% | growth inhibition [3]: 17.3% | growth inhibition [4]: -12.4% | growth inhibition [5]: 8.2% | growth inhibition [6]: -0.95%

c1csc(C2Nc3ccccc3N2)c1
growth inhibition [1]: 17.6% | growth inhibition [2]: -4.1% | growth inhibition [3]: 25.6% | growth inhibition [4]: 15.2% | growth inhibition [5]: 0.5% | growth inhibition [6]: 20.4%

C=CC(=NC(C)(C)C)Nc1ccc(Cl)cc1
growth inhibition [1]: -13% | growth inhibition [2]: -6.8% | growth inhibition [3]: -36.2% | growth inhibition [4]: -14.6% | growth inhibition [5]: -19.2% | growth inhibition [6]: 3.4%

O=C(O)C(CO)C(CO)C(=O)O (configuration not stated)
growth inhibition [1]: -12.9% | growth inhibition [2]: -14.4% | growth inhibition [3]: -7.05% | growth inhibition [4]: -14.7% | growth inhibition [5]: -22.8% | growth inhibition [6]: -2.15%

CSC1(C(=O)O)C2CCC3C2CCC31 (configuration not stated)
growth inhibition [1]: 12.7% | growth inhibition [2]: 16.1% | growth inhibition [3]: 9.95% | growth inhibition [4]: 26.9% | growth inhibition [5]: 51.2% | growth inhibition [6]: 41.5%

O=C(NC(O)C(=O)O)c1ccc(Cl)cc1 (configuration not stated)
growth inhibition [1]: -10.9% | growth inhibition [2]: -10.9% | growth inhibition [3]: -6.2% | growth inhibition [4]: 17.3% | growth inhibition [5]: -6.4% | growth inhibition [6]: -27.9%

O=S(=O)(c1ccc(N=Cc2cccs2)cc1)c1ccc(N=Cc2cccs2)cc1
growth inhibition [1]: -13.2% | growth inhibition [2]: -22.1% | growth inhibition [3]: -10.1% | growth inhibition [4]: 10.7% | growth inhibition [5]: 5.35% | growth inhibition [6]: -13.8%

O=S(=O)(N=N/C=C1\C=CC=CN1O)c1cccs1
growth inhibition [1]: -12.1% | growth inhibition [2]: 6.3% | growth inhibition [3]: -8.25% | growth inhibition [4]: -1.15% | growth inhibition [5]: -26.4% | growth inhibition [6]: -21.1%

Cc1[nH]c(=O)nc(N(CCO)/N=C/c2ccc(Cl)cc2)c1C(=O)Nc1ccc(Cl)cc1
growth inhibition [1]: 6.7% | growth inhibition [2]: 38.6% | growth inhibition [3]: -18.1% | growth inhibition [4]: 12.4% | growth inhibition [5]: -13.3% | growth inhibition [6]: -36%

COc1ccc(/C=N/N2CN(C(CC(N)=O)C(=O)O)P(Nc3ncccn3)N=C2N)cc1OC (configuration not stated)
growth inhibition [1]: 7.55% | growth inhibition [2]: -3.9% | growth inhibition [3]: 0.4% | growth inhibition [4]: -20.9% | growth inhibition [5]: 6.65% | growth inhibition [6]: 8.35%

CC(CCl)NC(=O)Nc1cccc2c1CCCC2 (configuration not stated)
growth inhibition [1]: -12.5% | growth inhibition [2]: 0.3% | growth inhibition [3]: -3.9% | growth inhibition [4]: -36% | growth inhibition [5]: -2.6% | growth inhibition [6]: 18.8%

C#CC(O)(CC)CCCC (configuration not stated)
growth inhibition [1]: -8.85% | growth inhibition [2]: -13.4% | growth inhibition [3]: 10.2% | growth inhibition [4]: -18.5% | growth inhibition [5]: -10.9% | growth inhibition [6]: -4.25%

O=c1c2c(oc3c(Cl)cc(Cl)cc13)CCCC2
growth inhibition [1]: 13.3% | growth inhibition [2]: -19.6% | growth inhibition [3]: -1.8% | growth inhibition [4]: 7.6% | growth inhibition [5]: 5.8% | growth inhibition [6]: 4.05%

CCCCNc1nc(Cl)nc(C(F)(F)F)c1N
growth inhibition [1]: 7.35% | growth inhibition [2]: 2.45% | growth inhibition [3]: 6.55% | growth inhibition [4]: -29.8% | growth inhibition [5]: 1.4% | growth inhibition [6]: 1.35%

CN(C)c1c([O-])c(=[N+](C)C)c1=O
growth inhibition [1]: -37.9% | growth inhibition [2]: -14.2% | growth inhibition [3]: -20.2% | growth inhibition [4]: -10.6% | growth inhibition [5]: -5.55% | growth inhibition [6]: -45.9%

O=C1Nc2ccccc2C2=C3CCCCC3=NNC12 (configuration not stated)
growth inhibition [1]: 97.7% (active) | growth inhibition [2]: 93.8% (active) | growth inhibition [3]: 97.7% (active) | growth inhibition [4]: 68.2% | growth inhibition [5]: 97.5% (active) | growth inhibition [6]: 86% (active)

COC(=O)C1(C)CCCC2(C)C1CCC1(O)C2CC2OC2(C(C)C)C1O (configuration not stated)
growth inhibition [1]: -2.65% | growth inhibition [2]: -21.4% | growth inhibition [3]: -0.9% | growth inhibition [4]: -31.4% | growth inhibition [5]: -13.2% | growth inhibition [6]: 3.45%

CCCCCCCCCCCCCCCCCCN=C(N)N
growth inhibition [1]: -1.55% | growth inhibition [2]: -10.8% | growth inhibition [3]: 12.8% | growth inhibition [4]: 22.4% | growth inhibition [5]: -2.25% | growth inhibition [6]: 10.8%

C=CC(=N)N
growth inhibition [1]: 12.3% | growth inhibition [2]: 2.4% | growth inhibition [3]: -5% | growth inhibition [4]: 8.45% | growth inhibition [5]: 6.6% | growth inhibition [6]: 7.6%

CC(=O)/C(C=Nc1c(C)n(C)n(-c2ccccc2)c1=O)=C(/C)O
growth inhibition [1]: 24.6% | growth inhibition [2]: 29% | growth inhibition [3]: 28.1% | growth inhibition [4]: 9.65% | growth inhibition [5]: 24.9% | growth inhibition [6]: 28.5%

C=C(C)C(=O)OCCn1c(=O)c2c(ncn2C)n(C)c1=O
growth inhibition [1]: -7.25% | growth inhibition [2]: -18.8% | growth inhibition [3]: -12.8% | growth inhibition [4]: -3.1% | growth inhibition [5]: -14.5% | growth inhibition [6]: 5.55%

Reference: PubChem BioAssay (NCI)
